The text below walks through data of PubChem BioAssay AID778 (Sanford-Burnham Center for Chemical Genomics, 2007).

Broadly, the inhibition is the change of the read-out against control, counted positive when it falls.

Among all 96,000 compounds or so, about 20,000 (21%) were called active. The list is a sample of the results. Unmarked numbers belong to inactive results.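 How the source made its calls: active means CYP2C19 inhibition above a set limit at 5 µM in the primary screen (cut at about 50% in these data); inactive means the rest.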

Chain of Cytochrome P450 2C19 (Homo sapiens) (P33261 whole entry, looked up): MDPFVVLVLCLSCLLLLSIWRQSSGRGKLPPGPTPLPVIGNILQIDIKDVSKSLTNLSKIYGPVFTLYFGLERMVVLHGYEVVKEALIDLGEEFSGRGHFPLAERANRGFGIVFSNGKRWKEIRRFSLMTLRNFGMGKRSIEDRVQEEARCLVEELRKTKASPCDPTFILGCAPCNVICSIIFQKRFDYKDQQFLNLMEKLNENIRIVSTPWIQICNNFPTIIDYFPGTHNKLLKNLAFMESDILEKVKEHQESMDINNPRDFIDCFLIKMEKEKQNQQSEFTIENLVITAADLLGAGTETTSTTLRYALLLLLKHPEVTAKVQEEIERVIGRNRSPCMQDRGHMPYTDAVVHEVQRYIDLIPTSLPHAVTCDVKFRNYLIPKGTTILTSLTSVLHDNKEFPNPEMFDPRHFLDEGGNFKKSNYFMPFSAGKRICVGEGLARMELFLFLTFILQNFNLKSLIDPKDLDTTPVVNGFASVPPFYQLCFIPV

This assay addresses Cytochrome P450 2C19 (Homo sapiens) (UniProt P33261). The experiment in a line: blockers of cytochrome P450 2C19 activity – biochemical, luminescence, ADME assay, primary screen (AID 778).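 Further: plate controls were negative control wells for no effect and 2.5 mM tranylcypromine positive control for full effect.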 To be noted: CYP2C19 Supersomes, luciferin-H EGE luminescence, 30 min; at 5 µM; hits give high values.
For `COc1ccc(N2CCN(C(=O)CNC(=O)c3ccc(C(C)(C)C)cc3)CC2)cc1`, the inhibition was 3.3%.

With `COc1ccccc1CNC(=O)C1CCN(c2nc3ccccc3o2)CC1`, the inhibition was 3.5%.

`COc1ccc(C2C(C(=O)N3CCN(c4ccc(OC)cc4)CC3)c3ccccc3C(=O)N2C)cc1` (stereo unspecified): the inhibition is 2.6%.

Regarding `Cc1c(NC(=O)CSc2cccc3cccnc23)c(=O)n(-c2ccccc2)n1C`, the inhibition was -13.9%.

In the case of `O=C(O)COc1nsnc1N1CCOCC1`, the inhibition was -5.8%.

For `CC(C)Nc1nc(N(c2ccccc2)c2ccccc2)nc(-n2ccnc2)n1`, the inhibition is 39.2%.

On to `CC(C)(CSc1nncn1/N=C/c1ccco1)NS(=O)(=O)c1ccc(Cl)cc1`, for which the inhibition is 53.3% (active).

Turning to `Oc1ccc(CNc2ccccc2O)cc1`, the inhibition was 22%.

For `COc1ccc(SCc2noc(C(=O)NCC3CCCO3)c2C(=O)O)cc1` (stereo unspecified), the inhibition was 11.5%.

For the compound `Cc1ccccc1CSc1nnc(-c2cccnc2)n1N`, the inhibition is 28.5%.

Regarding `Cc1cccc(C)c1NC(=O)c1ccc(CN2CCc3ccccc3C2)cc1`, the inhibition is -19.5%.

Consider `O=C(CCN1c2ccccc2Sc2ccccc21)Nc1ccccc1`, for which the inhibition was 80.2% (active).

As for `C=CCn1c(SCn2nnc3ccccc3c2=O)nnc1-c1ccc(Cl)cc1`, the inhibition is 87.2% (active).

As to `Cc1cccc(OCCCC(=O)Nc2ccc(S(=O)(=O)N3CCCC3)cc2)c1`, the inhibition was 50.1% (active).

Regarding `COc1cccc(C2/C(=C(/O)c3ccc(F)cc3)C(=O)C(=O)N2CCN(C)C)c1` (stereo unspecified), the inhibition was 5.9%.

Consider `COc1ccc(-c2c(C(C)=O)c(C)nc3sc4c(=O)n(-c5ccc(C)cc5)nnc4c23)cc1`, for which the inhibition is 21.7%.

On to `CCOc1ccc(CN(Cc2ccco2)C(c2cccs2)c2nnnn2C(C)(C)C)cc1` (stereo unspecified), for which the inhibition was 47.8%.

For the compound `O=[N+]([O-])c1ccccc1OCCCCN1CCCCC1`, the inhibition was 1%.

As for `Cn1c(SCC(=O)c2cccs2)nnc1-c1ccco1`, the inhibition was 42.3%.

Consider `CCOc1ccc(OCC)c(NC(=O)C2CCN(S(=O)(=O)c3c(C)noc3C)CC2)c1`, for which the inhibition was 54.5% (active).

As for `CCOC(=O)N1CCN(C(=O)c2cnc3n(c2=O)CCS3)CC1`, the inhibition was -15.9%.

As to `Cc1nc2ncnn2c(C)c1CCC(=O)N1CCN(C(=O)c2ccco2)CC1`, the inhibition is -9.1%.

With `COc1cc(OC)c(-n2c(C)cc(C=O)c2C)cc1Cl`, the inhibition was 93.2% (active).

With `OCCNCCCCOc1ccccc1F`, the inhibition was -2.2%.

Take `C=CCn1c2ccccc2c2nnc(SC(CC)C(=O)Nc3nc(C)c(C(=O)OCC)s3)nc21` (stereo unspecified): the inhibition is 48.6%.

Take `Cc1[nH]c2ccccc2c1C(=O)COC(=O)C(C)C`: the inhibition is 25.9%.

With `CCOc1ccc(C(C)C)cc1S(=O)(=O)n1nc(C)cc1C`, the inhibition is 73.6% (active).

For the compound `O=C(CCCCCn1c(=O)[nH]c2ccccc2c1=O)NCCc1c[nH]c2ccccc12`, the inhibition was 71.7% (active).

Consider `O=C(NCC1CCCO1)c1ccc2ccccc2n1` (stereo unspecified), for which the inhibition was -2.7%.

In the case of `CCOc1ccc(C2C(C(=O)O)c3ccccc3C(=O)N2CCN2CCOCC2)cc1` (stereo unspecified), the inhibition was -12.7%.

Regarding `O=C(Nc1cccc(NC(=O)N2CCN(c3ccccc3)CC2)c1)N1CCN(c2ccccc2)CC1`, the inhibition was 72% (active).

With `Cc1c(NC(=O)c2cc(-c3ccc(Cl)s3)nc3ccccc23)c(=O)n(-c2ccccc2)n1C`, the inhibition was 18.3%.

As for `CC(=O)NC1(c2cccc(F)c2)CCN(CC(=O)NC(C)C)CC1`, the inhibition was 3.9%.

Regarding `COc1ccc(NC(=O)ON=C2c3ccccc3-c3ccccc32)cc1`, the inhibition is 11.6%.

For `Cc1cc(=O)[nH]c(SCC(N)=O)c1C#N`, the inhibition is -8.9%.

Consider `COc1ccc(-c2csc3nc(-c4ccccc4F)oc(=O)c23)cc1OC`, for which the inhibition was 25.3%.

In the case of `Cc1ccc2c(C(=O)CN3CCCC3)c(C)[nH]c2c1`, the inhibition is 26.2%.

On to `COc1cc(=O)[nH]c(=O)n1C(=O)Cc1ccccc1`, for which the inhibition was 5.6%.

In the case of `CCOC(=O)C(C)Oc1cccc2c(=O)n(CC(=O)N3CCc4ccccc43)ccc12` (stereo unspecified), the inhibition is 8.2%.

On to `CCOC(=O)N1CCN(C(=O)C2CC(c3ccc(F)cc3)=NO2)CC1` (stereo unspecified), for which the inhibition is 1.7%.

Take `CC(=O)NC1CC2CCCC(C1)N2CC(=O)Nc1ccccc1` (stereo unspecified): the inhibition was 11.5%.

As for `O=C(NCC1CCCO1)/C(=C\c1ccco1)NC(=O)c1ccccc1` (stereo unspecified), the inhibition was -11.9%.

In the case of `Cc1ccc2nc(-c3ccc(SCC(=O)Nc4cc(C)on4)nc3)[nH]c2c1`, the inhibition is -9.6%.

Consider `O=C(CNC(=O)c1ccc(Cl)cc1Cl)NCC(=O)Nc1ccccc1N1CCOCC1`, for which the inhibition was 20.6%.

Take `O=C(Nc1cccc2ncccc12)c1ccc(-c2ccc(Cl)cc2Cl)o1`: the inhibition was -13.7%.

As to `C=CCN1C(=O)C(O)(CC(=O)c2ccc(Cl)cc2)c2ccccc21` (stereo unspecified), the inhibition is 89.1% (active).

Turning to `CCN(C(=O)CSc1ncn[nH]1)c1cccc2ccccc12`, the inhibition was 63.2% (active).

As for `CCN(c1ccccc1)S(=O)(=O)c1ccc(NC(=O)C(C)(C)C)cc1`, the inhibition is 9.3%.

`OCCN(Cc1ccccc1)Cc1ccc(Cl)cc1`: the inhibition was 100% (active).

In the case of `COc1ccc(C(=O)NNC(=O)c2cnccn2)cc1[N+](=O)[O-]`, the inhibition is 11.1%.

On to `CS(=O)(=O)N(Cc1ccc(Cl)cc1)c1ccc(C(=O)NCCSCc2ccco2)cc1`, for which the inhibition was -3.9%.

Take `COc1ccc(C2=NOC(C(=O)NCc3ccco3)C2)cc1OC` (stereo unspecified): the inhibition was -4.7%.

`Cc1cccc(NC(=O)CN2C(=O)CNC2=O)c1`: the inhibition is -10.1%.

Turning to `Cc1ccc(F)cc1NC(=O)c1ccc2c(c1)OCO2`, the inhibition was 33.3%.

Turning to `Cc1cccc(-n2c(O)c(C=Nc3ccccc3N)c(=O)[nH]c2=O)c1`, the inhibition was -2.2%.

In the case of `CCCc1ccc(-c2c(C)sc(NC(=O)c3ccnn3C)c2C#N)cc1`, the inhibition is 23.9%.

Take `O=C(Cc1cccs1)N1CCCC(c2nc(-c3ccc(S(=O)(=O)N4CCCC4)cc3)no2)C1` (stereo unspecified): the inhibition is 7.4%.

For `CC1=C(C(N)=O)C(c2sccc2C)n2nnnc2N1` (stereo unspecified), the inhibition was 7.6%.

Regarding `Cc1nnc(C)n1/N=C/c1ccc(C(C)C)cc1`, the inhibition was 10.5%.

As to `COC(=O)CN1C(=O)C(O)=C(C(C)=O)C1c1ccc([N+](=O)[O-])cc1` (stereo unspecified), the inhibition was -14.6%.

Turning to `c1ccc(-c2nnc3n2NC(c2ccc4c(c2)OCO4)S3)cc1` (stereo unspecified), the inhibition was 28.9%.
